From PubChem
ELG1 genotox: genotoxicity induction in ELG1-luciferase HEK293T cells. 330,000 compounds, 1.3% hits. AID 504466. Potency, µM (series often up to 46 µM), inactives show at the top dose activity change, positive = activation, usual class: activators. HEK293T ELG1-luciferase reporter, luminescence, 16 h; also: % of control where 0% means no effect; nearly all actives have a fitted effect of over 60% in size
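Luminescence read-out: rising ELG1-luciferase signal, reflecting elevated ELG1 protein under genetic stress, flags genotoxic compounds. Cells were treated for 16 hr at 37 °C before ONE-Glo detection.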
NPC1 prom act: activates the NPC1 promoter; Huh7 NPC1 promoter luciferase reporter, 24 h; Potency, µM (top dose mostly 9.22 µM), without a hit: at the top dose activation, usual class: activators; 320,000 compounds, 2.4% hits; AID 485313; also: % of control where 0% means no effect; nearly all actives have a fitted effect of over 60% in size
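Huh7 reporter cells (NPC1 promoter driving luciferase) are dosed with compound for 24 h at 37 °C, 5% CO2; luciferase detection reagent is then added and luminescence measured after 10 min at ambient temperature.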
SMN2 splice up: increases expression of the SMN2 splice variant; HEK293 SMN2-luciferase splicing reporter, luminescence, 30-36 h; Potency, µM (series often up to 46.1 µM), for inactives: at the top dose activity change, positive = activation, actives largely listed as activators; 210,000 compounds, 2.8% hits; also: % of control where 0% means no effect; nearly all actives have a fitted effect of over 55% in size
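HEK293 cells carry an SMN2 […]–luciferase reporter in which exon 7 inclusion puts luciferase in frame. Cells were plated 10-12 h before compound addition, then incubated 30-36 h at 37C. ONE-Glo luminescence was read; sodium butyrate at 4.5 mM final served as control.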
ELG1 DNA repair: blocks ELG1-dependent DNA repair in HEK293T cells; AID 504467; HEK293T ELG1-luciferase reporter, luminescence, 16 h; DNA damage induced by 5-fluorouridine; Potency, µM (doses to about 46.1 µM), without a hit: top-dose activity change, negative = inhibition, most hits filed as inhibitors; 330,000 compounds, 2.3% hits; also: % is scaled to controls: 0 for no effect and ±100 for the full control effect; nearly all actives have a fitted effect of over 55% in size
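Reporter activity after DNA damage by 5-fluorouridine is monitored. Compound-treated cells incubate 16 hr at 37 °C, then ONE-Glo is added for 30 min before luminescence reading.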
FLuc counter: counter-screen for miR-21 project: firefly luciferase inhibitors or activators. P08659. purified FLuc, Km substrates, luminescence inhibition. Potency, µM (highest dose often 57.5 µM), without a hit: at the top dose activity change, negative = inhibition, usual class: inhibitors. 360,000 compounds, 6.9% hits. AID 588342;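 also: plate controls were vehicle for no effect and reference inhibitor for full effect; nearly all actives have a fitted effect of over 55% in size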
Target sequence (P08659 whole entry, looked up): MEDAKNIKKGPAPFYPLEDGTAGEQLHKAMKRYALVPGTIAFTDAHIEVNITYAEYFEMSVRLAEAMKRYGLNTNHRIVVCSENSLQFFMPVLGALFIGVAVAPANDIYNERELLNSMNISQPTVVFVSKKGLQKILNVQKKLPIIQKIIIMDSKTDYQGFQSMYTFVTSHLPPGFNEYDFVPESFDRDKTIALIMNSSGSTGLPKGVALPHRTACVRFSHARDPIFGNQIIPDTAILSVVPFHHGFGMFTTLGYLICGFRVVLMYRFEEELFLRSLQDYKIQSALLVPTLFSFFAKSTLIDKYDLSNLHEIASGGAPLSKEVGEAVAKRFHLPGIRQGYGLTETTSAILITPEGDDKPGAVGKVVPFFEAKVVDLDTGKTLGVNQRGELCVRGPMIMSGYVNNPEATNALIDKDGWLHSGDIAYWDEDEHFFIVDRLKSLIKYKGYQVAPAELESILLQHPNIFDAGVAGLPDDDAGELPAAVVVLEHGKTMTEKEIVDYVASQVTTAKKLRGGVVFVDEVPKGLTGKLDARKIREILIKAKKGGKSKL
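Purified P. pyralis luciferase, 10 nM final, with Km-level 10 uM D-luciferin and 10 uM ATP in 50 mM Tris acetate pH 7.5, 10 mM Mg acetate, 0.01% Tween-20, 0.05% BSA; 6-point qHTS titration about 60 µM downward; luminescence read.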
Rab9 prom act: activates the Rab9 promoter | Huh7 Rab9 promoter-luciferase reporter, luminescence, 24 h | Potency, µM (top dose mostly 9.22 µM), without a hit: at the highest dose activation, negative = inhibition, actives largely listed as activators | 320,000 compounds, 2.8% hits | AID 485297; also: % of control where 0% means no effect; nearly all actives have a fitted effect of over 60% in size
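Luminescence from Amplite-detected luciferase (10 minutes, ambient) reports Rab9 promoter activation. Before that, stable Rab9-luciferase Huh7 cells (1500/well, reduced-serum OP-MEM I plus 10% FBS) were exposed to compound for 24 hours at 37C.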
* marks the source's active call; other numbers are inactive results; [ ] = dose if it differs, or a comment. The list is not random: actives were taken first. Their share in the collection is about 9.2%. Calls follow the shape of the dose curve; as a rule, active = well fitted curve in the direction sought with a large enough effect; inconclusive = small, poorly fitted or top-dose-only effect, or another doubt; inactive = no such curve, though single readings can be large; an effect the other way counts as inactive or inconclusive. Potency is read from the fitted curve at half-maximal effect.

Cc1ccc(OCc2ccc(C(=O)NCc3cccnc3)cc2)cc1C was read as ELG1 genotox 10.1%, NPC1 prom act -0.1%, SMN2 splice up 10.7%, ELG1 DNA repair 22.9%, FLuc counter inconclusive and Rab9 prom act 26.1%.
For CCC(C)NC(=O)Cn1c(=O)n(CC2CCC(C(=O)NC)CC2)c(=O)c2sccc21 (stereo not given) the results were FLuc counter -0.1%.
For CCSc1ccccc1C(=O)N1CCN(c2nc3ccccc3s2)CC1 the results were FLuc counter -12.6%.
For O=C(Nc1ccc(OCC(=O)N2CCOCC2)cc1)c1cccc(Cl)c1 the results were ELG1 genotox 3.0%, NPC1 prom act 24.9%, ELG1 DNA repair inconclusive, FLuc counter 7.57µM* and Rab9 prom act 29.3%.
For Cc1ccccc1OCC1CO1 (stereo not given) the results were SMN2 splice up -14.1%.
For Cc1nn2c(=O)cc(COC(=O)c3cccc(NC(=O)c4ccc(C(C)(C)C)cc4)c3)nc2s1 the results were FLuc counter 0.536µM*.
For COP(=O)(OC)C(Nc1ccc(C)cc1)c1ccc([N+](=O)[O-])cc1 (stereo not given) the results were ELG1 genotox 13.4%, NPC1 prom act inconclusive, SMN2 splice up inconclusive, ELG1 DNA repair inconclusive, FLuc counter -14.1% and Rab9 prom act inconclusive.
O=C(O)Cn1c(SCCOc2ccc(Cl)cc2)nc2ccccc21 was read as ELG1 genotox -1.1%, NPC1 prom act -3.6%, ELG1 DNA repair -4.5%, FLuc counter inconclusive and Rab9 prom act 1.4%.
Cc1nc(C)c(-c2nnc(-c3ccccc3Cl)o2)cc1C(=O)NN was read as ELG1 genotox -0.1%, NPC1 prom act -2.5%, ELG1 DNA repair -14.4%, FLuc counter 0.4% and Rab9 prom act -3.6%.
Screening Cc1nn2c(-c3ccccc3)ccnc2c1-c1ccccc1 returned ELG1 genotox inconclusive, NPC1 prom act inconclusive, SMN2 splice up -21.5%, ELG1 DNA repair inconclusive, FLuc counter 5.36µM* and Rab9 prom act inconclusive.
Screening O=C(O)C1=CC(O)[C@@H](O)C(O)C1 (stereo not given in full) returned SMN2 splice up -1.8%.
Screening O=C(O)/C=C/C(=O)Nc1ccccc1-c1ccccc1 returned ELG1 genotox -3.8%, NPC1 prom act -4.2%, SMN2 splice up 8.8%, ELG1 DNA repair -0.5%, FLuc counter 0.0% and Rab9 prom act -8.4%.
`O=C(C1CCN(S(=O)(=O)Cc2ccccc2)CC1)N1CCN(c2ccccc2)CC1` gave FLuc counter 0.8%.
For Cc1ccc(S(=O)(=O)N2CCN(CCOc3c(Cl)cccc3Cl)CC2)cc1C the results were ELG1 genotox -3.9%, NPC1 prom act 2.1%, ELG1 DNA repair -0.6%, FLuc counter 2.2% and Rab9 prom act -4.3%.
COC(=O)c1cc(S(=O)(=O)NCc2cccs2)c[nH]1 was read as ELG1 genotox -2.9%[9.26 µM], NPC1 prom act 0.3%, ELG1 DNA repair 0.1%, FLuc counter -0.4% and Rab9 prom act -0.3%.
Cc1cccc(NC(=O)c2n[nH]c([N+](=O)[O-])c2Br)c1C was read as ELG1 genotox inconclusive, NPC1 prom act 0.794µM*, SMN2 splice up 10µM*, ELG1 DNA repair inconclusive, FLuc counter 3.79µM* and Rab9 prom act 1µM*.
`O=C(NCCCn1ccnc1)c1ccc(N2CCCCCC2)c([N+](=O)[O-])c1` gave ELG1 genotox -3.1%, NPC1 prom act 12.1%, SMN2 splice up -59.1%, ELG1 DNA repair 9.2µM*, FLuc counter -10.0% and Rab9 prom act 3.3%.
`CC(C)c1ccc(S(=O)(=O)N2CCC(N3CCN(Cc4ccccc4)C(=O)C3=O)CC2)cc1` gave FLuc counter -2.1%.
`O=C(Nc1nc(-c2ccccn2)cs1)c1ccc([N+](=O)[O-])o1` gave ELG1 genotox 5.9%, NPC1 prom act 0.7%, ELG1 DNA repair inconclusive, FLuc counter inconclusive and Rab9 prom act -31.5%.
For COCCNC(=O)/C(C#N)=C/c1cc(C)n(-c2ccc(C)cc2)c1C the results were ELG1 genotox 4.11µM*, NPC1 prom act 1.58µM*, ELG1 DNA repair inconclusive, FLuc counter 0.953µM* and Rab9 prom act 1.58µM*.
`COC(=O)c1ccc(COc2ccc(C)c(C)c2)o1` gave ELG1 genotox inconclusive, NPC1 prom act 1.41µM*, ELG1 DNA repair inconclusive, FLuc counter inconclusive and Rab9 prom act 1.58µM*.
Screening Cc1ccc(S(=O)(=O)Nc2nc(C)c(C(=O)N/N=C/c3ccccc3)s2)cc1 returned ELG1 genotox -20.0%, NPC1 prom act -1.1%, SMN2 splice up -37.5%, ELG1 DNA repair -18.6%, FLuc counter 6.01µM* and Rab9 prom act 6.7%.
COCCCNc1nc2c(-c3ccc(Cl)cc3)nnn2c2ccccc12 was read as ELG1 genotox -0.6%, NPC1 prom act -2.9%, SMN2 splice up -5.3%, ELG1 DNA repair 15.7%, FLuc counter -1.3% and Rab9 prom act -6.6%.
Cc1ccc2nc(/C(C#N)=C/c3ccc(-c4cccc([N+](=O)[O-])c4)o3)[nH]c2c1 was read as ELG1 genotox 0.8%, NPC1 prom act 6.8%, SMN2 splice up 3.5%, ELG1 DNA repair inconclusive, FLuc counter inconclusive and Rab9 prom act -0.8%.
For COc1cccc(C(=O)Nc2cccc(NC(=O)c3ccc(Cl)cc3Cl)c2)c1 the results were SMN2 splice up -8.5% and FLuc counter 7.57µM*.
For Cc1ccc2nc(-c3ccc(NC(=O)CN4C(=O)c5ccccc5C4=O)cc3)sc2c1 the results were ELG1 genotox 9.2µM*, NPC1 prom act inconclusive, SMN2 splice up 2.82µM*, ELG1 DNA repair inconclusive, FLuc counter 2.69µM* and Rab9 prom act 3.98µM*.
Cc1cccc(C)c1-n1c(C)nn(CC2CC2)c1=O was read as ELG1 genotox -0.2%, NPC1 prom act -7.1%, SMN2 splice up -10.9%, ELG1 DNA repair -1.2%, FLuc counter 0.8% and Rab9 prom act -2.7%.
For CCC(=C(c1ccc(OC)cc1)c1ccc(OC)cc1)c1cn(CC(O)CN2CCN(C)CC2)c2ccccc12 (stereo not given) the results were ELG1 genotox -40.1%, NPC1 prom act -0.2%, SMN2 splice up 8.8%, ELG1 DNA repair inconclusive, FLuc counter 1.2% and Rab9 prom act -2.1%.
